Data published in paper PMC5540273 (PLoS ONE, 2017).

Legend:
Settings in all cases: concentration: 1 μM, replicates: in singlicate; n = 1
ACVR1B = test system: ACVR1B
ACVR1 = test system: ACVR1
ACVR2A = test system: ACVR2A
ACVR2B = test system: ACVR2B
ACVRL1 = test system: ACVRL1
ADCK3 = test system: T1, ADCK3
T1 construct: gene CABC1

ADCK4 = test system: ADCK4
AKT1 = test system: AKT1
AKT2 = test system: AKT2
AKT3 = test system: AKT3
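Note: KINOMEscan kinase panel screen.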

Compound	%Inh (ACVR1B) [%]	%Inh (ACVR1) [%]	%Inh (ACVR2A) [%]	%Inh (ACVR2B) [%]	%Inh (ACVRL1) [%]	%Inh (ADCK3) [%]	%Inh (ADCK4) [%]	%Inh (AKT1) [%]	%Inh (AKT2) [%]	%Inh (AKT3) [%]
COc1cc2nccc(Nc3cccc(Oc4ccccc4)c3)c2cc1OC.Cl [GW284543]	12	0	0	0	0	32	22	0	7	0
Nc1ncnc2c1ncn2-c1cccc2ccccc12 [SKF-97184]	0	0	0	0	26	0	52	8	0	0
Nc1n[nH]c2nnc(-c3ccccc3)c(-c3ccccc3)c12 [GW554060]	0	21	0	0	0	27	36	0	16	0
COc1cc2ncn(-c3cc(OCc4ccncc4)c(C(N)=O)s3)c2cc1OC [GSK336313]	0	9	0	0	0	0	20	0	1	0
COc1cc2ncn(-c3cc(OCc4ccncc4Br)c(C(N)=O)s3)c2cc1OC [GW854278]	9	5	8	2	0	15	0	0	0	0
OCCCNc1nccc(-c2c(-c3cccc(C(F)(F)F)c3)nn3cc(C(F)(F)F)ccc23)n1 [GW630813]	0	0	0	0	0	68	43	0	0	0
CCc1nc(-c2cccc(C)c2)c(-c2ccncc2)s1	20	3	5	0	5	55	0	0	0	0
CCC(=O)c1c(-c2ccccc2)c2cc(Cl)ccc2c(=O)n1Cc1ccc(C(=O)O)cc1	0	11	0	0	0	0	0	0	0	0
COC(=O)c1c(-c2ccccc2)c2cc(Br)ccc2c(=O)n1Cc1ccc(S(C)(=O)=O)cc1	0	15	0	0	0	12	8	14	28	0
C[C@@H]1CC[C@H](C(=O)NC2CCCCC2)CN1c1cc(-c2ccc3c(N)n[nH]c3c2)nc(N)n1 [GSK2291363]	0	0	0	0	0	22	49	0	11	0
COc1ccc(-c2coc3ccc(-c4nnc(SCc5cccc(C#N)c5)o4)cc23)cc1	6	6	0	0	0	21	0	0	2	0
CCC(=O)c1c(-c2ccccc2)c2cc(Cl)ccc2c(=O)n1Cc1cc(S(C)(=O)=O)n(CC(N)=O)n1	0	0	14	0	0	29	0	0	0	0
COc1ccc(-c2cc3c(C)nc(N)nc3n([C@H]3CC[C@H](O)CC3)c2=O)cn1	0	0	0	0	0	0	0	0	0	0
CCCC(=O)Nc1n[nH]c2ncc(-c3cccc4ccccc34)cc12 [SB-642057]	0	26	0	9	59	5	5	0	39	0
CCC(=O)c1c(-c2ccccc2)c2cc(Cl)ccc2c(=O)n1Cc1cc(S(C)(=O)=O)n(CC(F)F)n1	0	0	0	0	0	0	0	0	0	0
Nc1ncnc2c1ncn2-c1cccc(F)c1 [SKF-97560]	0	1	0	0	0	21	0	9	12	0
O=C(Nc1ccc2c(c1)OCO2)NC1CCN(c2ccnc(NCc3ccc(F)cc3)n2)CC1 [GSK1379859]	0	0	0	0	0	0	30	0	5	0
Cl.NS(=O)(=O)c1cccc(Nc2cc(-c3ccc(F)cc3)n[nH]2)c1 [GW824645]	0	0	0	0	0	0	0	0	0	0

Compound	%Inh (ACVR1B) [%]	%Inh (ACVR1) [%]	%Inh (ACVR2A) [%]	%Inh (ACVR2B) [%]	%Inh (ACVRL1) [%]	%Inh (ADCK3) [%]	%Inh (ADCK4) [%]	%Inh (AKT1) [%]	%Inh (AKT2) [%]	%Inh (AKT3) [%]
COc1ccc(-n2cnc3c(N)ncnc32)cc1 [SKF-97236]	21	7	35	32	10	0	0	0	1	11
CCc1ccc(-c2ccc3c(c2)-c2nn(C)cc2S(=O)(=O)N3C)cc1	0	0	21	1	0	0	0	0	3	0
COc1cc(Nc2ccnc3ccc(C(F)(F)F)cc23)cc(OC)c1OC [GW577382]	0	67	0	0	52	86	54	0	20	0
COC(=O)c1c(-c2ccccc2)c2cc(Br)ccc2c(=O)n1Cc1ccc(NC(=O)CCC(=O)O)cc1	0	0	0	0	0	0	0	12	11	0
O=C(Nc1n[nH]c2cc(-c3ccccc3F)ccc12)C1CC1 [SB-733371]	1	32	38	48	0	0	0	0	0	7
O=c1cc(N2CCOCC2)nc2n(Cc3ccc(F)c(Cl)c3)ccn12 [GSK2297099]	0	0	0	0	0	0	11	0	13	0
Nc1nccc2scc(-c3ccc4c(c3)CCN4C(=O)Cc3ccccc3)c12 [GSK2576924]	0	10	42	0	0	13	0	0	11	0
COc1cc2ncn(-c3cc(OCCCc4ccccc4)c(C(N)=O)s3)c2cc1OC [GSK205189]	0	0	0	0	0	24	3	0	2	0
Cc1cccc(-c2nc(Nc3ccc4c(cnn4C)c3)c3ccccc3n2)n1 [GW876731]	64	0	2	0	0	8	4	21	0	20
COc1cc(Nc2nccc(N3CCC(NC(=O)C4COc5ccccc5O4)C3)n2)cc(OC)c1OC (centres unmarked) [GSK1379761]	0	20	22	13	0	10	65	0	9	0
Cc1cc(Nc2nc(-c3cccc(C)n3)nc3ccccc23)ccn1 [GW872411]	73	0	2	13	0	0	0	0	0	2
COc1cc(Nc2nccc(N3CCC(NC(=O)C(C)c4ccc(Cl)cc4)C3)n2)cc(OC)c1OC (centres unmarked) [GSK1379757]	0	4	0	12	0	3	69	0	0	0
Cc1ccc(-c2ccc3c(ccc4sc5c(c43)NC[C@@H](C)N=C5N(C)C)n2)cn1	0	0	0	0	12	0	0	0	0	0
Nc1ncnc2c1ncn2-c1ccc(Cl)cc1 [AH2635]	0	3	0	16	0	24	33	0	0	0
COc1cccc(-n2cnc3c(N)ncnc32)c1 [SKF-97416]	22	0	3	0	11	0	8	1	0	22
O=C(NCCNc1ccnc(Nc2ccc(F)cc2)n1)Nc1ccc2c(c1)OCO2 [GSK1379882]	0	0	0	0	0	9	23	0	0	0
CC(C)(C)c1ccc(C(=O)Nc2cn3cc(-c4ccccc4)ccc3n2)cc1	0	5	0	0	5	25	0	0	0	0
